Gli-Sufu block: Gli-Sufu pathway antagonism | Sufu-KO-LIGHT fibroblasts, Gli luciferase reporter luminescence | inhibition, % at 5 µM | 340,000 compounds, 0.74% hits;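 active = inhibition above about 55%, limit read from the data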;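 note: 0% = DMSO-treated cells and 100% = wells with medium but no cells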
697 NFkB inh: lowers PMA/ionomycin-induced NF-kB signal in 697 B cells; 697 B-cell NF-kB luciferase reporter, 16 h; inhibition, % at 4 µM; 330,000 compounds, 0.33% hits; in the data active = inhibition above about 35%
Jurkat NFkB inh: lowers PMA/ionomycin-induced NF-kB signal in Jurkat cells | PMA/ionomycin-induced NF-kB luciferase reporter, luminescence | 330,000 compounds, 0.53% hits | inhibition, % at 4 µM | AID 435003; in the data active = inhibition above about 50%
SMARCA2 activ: SMARCA2 function activation, primary screen; activation, % at 9.1 µM; MG213 cells, MMTV-luciferase reporter, dexamethasone, overnight; AID 652017; 370,000 compounds, 1% hits; in the data active = activation above about 7.8%;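 note: 0% = vehicle wells and 100% = reference activator wells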
esBAF inh: SWI/SNF esBAF complex inhibition. mouse ES cells, Bmi1-luciferase knock-in reporter, 24 h; 100% = twice the neutral-well signal. 350,000 compounds, 2% hits. AID 602393. reporter increase, % at 12.5 µM; in the data active = activation above about 40%;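 note: 0% = median of the plate's neutral control wells and 100% = double that signal; a rise in the Bmi1 reporter signal indicates esBAF inhibition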
SMARCA2 act conf: confirmation of SMARCA2 (BRM) function activators. shares compounds with SMARCA2 activ. MG213 cells, MMTV-luciferase with dexamethasone, luminescence, overnight; MG213 cells expressing E1A, Rb sequestered; DMSO wells 0%, reference activator 100%. 3,500 compounds, 30% hits. activation, % at 9.1 µM;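 active = activation above its plate's cutoff, the mean activation of tested wells plus 3 SD, cut at about 7.9% in these data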
GAL4-VP16 Luc: GAL4-VP16 reporter activation counter-screen | shares compounds with SMARCA2 activ | HEK293 GAL4-VP16 pG5luc reporter, luciferase luminescence; scaled: DMSO wells 0%, SAHA wells 100% | activation, % at 9.1 µM | 3,500 compounds, 41% hits | AID 686939;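 active = activation above the solvent-only control well mean plus 3 SD, averaged across control plates, cut at about 5.2% in these data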
The depositor's hits bear a star; . = no result shown. In the library only some 3.3% were active in any assay of this set; here they are far more common.

SMILES	Gli-Sufu block	697 NFkB inh	Jurkat NFkB inh	SMARCA2 activ	esBAF inh	SMARCA2 act conf	GAL4-VP16 Luc
c1ccc2c(c1)nc(N1CCOCC1)c1ccccc12	6	8	2	-3	.	.	.
Cc1ccc(-n2sc3ccccc3c2=O)cc1	-2	-36	-25	8.0*	.	11*	2
Cc1ccc(/C=C2/NC(=O)[C@H](C)NC2=O)cc1	-12	-5	-18	8.4*	16	2	3
O=C(C[C@@H]1CC[C@@H](NC(=O)Nc2ccccc2F)[C@@H](CO)O1)NCc1ccccc1	.	.	.	.	-1	.	.
COC(=O)/C(C#N)=C1/C=Cc2ccccc2N1	-10	-19	-39	8.9*	27	5	8.3*
COc1ccc2c(=O)c(-c3ccccc3)coc2c1	-117	-146	-108	4	0	.	.
O=C(N/N=C/c1ccc2c(c1)OCO2)C1COc2ccccc2O1 (configuration not stated)	-9	-4	15	8.5*	-8	5	1
O=C(CCSc1ccc(Cl)cc1)N1CCN(c2ncccn2)CC1	-36	-12	-25	9.3*	42*	4	5
CCCCNC(=S)NNC(=O)c1csc(C)c1CC	-5	-15	-13	8.3*	.	-2	2
Cc1ccc2nc(-c3ccc(N4C(=O)CC(N5CCN(CCO)CC5)C4=O)cc3)sc2c1 (configuration not stated)	-29	-93	-48	8.6*	.	6	5
N#CCS(=O)(=O)c1cccc[n+]1[O-]	.	.	.	8.8*	.	-4	1
CC(=O)Nc1cc(-c2cccc(C(=O)NCCN(C)C)c2)cn2c(-c3cccc(C(F)(F)F)c3)cnc12	.	.	.	22*	-85	-15	2
COc1cccc(NC(=O)N[C@H]2CC[C@@H](CC(=O)NCc3ccccn3)O[C@H]2CO)c1	.	.	.	.	-6	.	.
CC(C)NC(=O)Nc1ccc2c(c1)C(=O)N([C@H](C)CO)C[C@H](C)[C@H](CN(C)C(=O)Nc1cccc3ccccc13)OCCCC[C@H](C)O2	.	.	.	.	0	.	.
CCSc1nnc(NC(=O)c2ccccc2)s1	-61	-83	-24	11*	.	5	5.5*
Cc1cncc(N2CCN(c3ccccn3)CC2)n1	.	.	.	0	7	.	.
Cc1cc(C(=O)CSc2ncccn2)c(C)n1Cc1ccco1	-72	-189	-85	9.9*	28	9.9*	8.5*
O=[N+]([O-])c1ccc(/C=N/N=C/c2ccc([N+](=O)[O-])o2)o1	49	.	.	19*	.	-14	-2
COc1ccc(-c2cnc3c(NC=O)cc(-c4cc(OC)c(OC)c(OC)c4)cn23)cc1OC	.	.	.	15*	6	24*	9.4*
O=C(Nc1cccnc1)c1cc(-c2cc(Cl)ccc2O)n[nH]1	-2	13	-73	11*	.	9.6*	9.9*
C[C@H](CO)N1C[C@H](C)[C@H](CN(C)C(=O)C2CCCCC2)Oc2ncc(-c3cccnc3)cc2C1=O	.	.	.	.	-1	.	.
C[C@H](CO)N1C[C@H](C)[C@H](CN(C)Cc2ccccc2)Oc2ccc(NC(=O)C3CC3)cc2C1=O	.	.	.	.	-2	.	.
COc1ccc2sc3cccc(NCCN(C)C)c3c(=O)c2c1	.	.	.	29*	.	40*	4
C[C@H]1CN([C@@H](C)CO)C(=O)Cc2cc(NC(=O)CCN3CCOCC3)ccc2O[C@@H]1CN(C)Cc1ccc(-c2ccccc2)cc1	.	.	.	.	-2	.	.
N#Cc1c(Nc2ccccc2Cl)s[nH]c1=O	21	24	9	8.8*	.	7	0
SMILES	Gli-Sufu block	697 NFkB inh	Jurkat NFkB inh	SMARCA2 activ	esBAF inh	SMARCA2 act conf	GAL4-VP16 Luc
COc1cccc(C(=O)Nc2cccc(-c3ccc(N4CCOCC4)nn3)c2)c1OC	-55	-93	-84	12*	20	11*	15*
CC1(C)CC(=O)N(c2cccc(Cl)c2)C(=O)C1	10	23	13	-2	-7	.	.
Cc1occc1C(=O)N/N=C/C1=C(N2CCOCC2)C(=C\c2ccc(Cl)cc2Cl)/CC1	6	-23	-1	12*	17	2	0
COc1ccccc1CNC(=O)C[C@@H]1C[C@H]2c3cc(NC(=O)C4CCC4)ccc3O[C@H]2[C@H](CO)O1	.	.	.	.	8	.	.
O=C(NC(=S)Nc1ccc2c(c1)C(=O)c1ccccc1C2=O)c1ccc(F)cc1	.	-102	-66	.	.	.	.
CCOC(=O)Cn1cnc(-c2ccc([N+](=O)[O-])cc2)c1	-13	3	9	8.8*	28	8	5.8*
Cc1nc(COC(=O)c2c(C)nn(-c3ccccc3)c2C)cs1	-37	-40	-19	9.1*	58*	10*	3
C[C@@H]1CCCCO[C@H](CN(C)C(=O)Nc2ccc3c(c2)OCO3)[C@@H](C)CN([C@@H](C)CO)C(=O)c2cc(NS(=O)(=O)c3cccs3)ccc2O1	.	.	.	.	13	.	.
N#CC(C#N)=C1C=CC=CN1/C(=C\c1ccco1)C(=O)c1ccc(Br)cc1	16	.	.	-10	.	.	.
Cc1ccc(NC(=O)c2cnccn2)c(Br)c1	-6	-49	-27	10*	52*	8	6.2*
CN1C(=O)c2cc(NC(=O)C3CCOCC3)ccc2OC[C@H]2O[C@H](CC(=O)NC3CCCC3)CC[C@@H]21	.	.	.	.	0	.	.
C[C@@H]1CCCCO[C@@H](CN(C)C)[C@H](C)CN([C@H](C)CO)C(=O)c2cc(NC(=O)Nc3ccc(C(F)(F)F)cc3)ccc2O1	.	.	.	.	0	.	.

Compound activity (PubChem BioAssay)
